# Screening data (PubChem)
# The full list was thinned out, with hits kept by preference.
# IMPase cell inh: IMPase inhibition in cells | P97697 | CHO-M1 cells, IP1 accumulation, HTRF TR-FRET ratio | inhibition (IP1 accumulation), % at 46.1 µM | 120,000 tested, under 10 active; active means well fitted curve in the direction sought with a large enough effect in the signal ratio, not every such curve was filed as active; inconclusive means small, poorly fitted or top-dose-only effect, or a change in a side signal; inactive means no such curve, though single readings can be large or run the other way; the % refers to the signal ratio;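 further: cells stimulated with carbachol in lithium chloride buffer; plate controls were DMSO basal wells for no effect and reference inhibitor wells for full effect; higher means more IMPase inhibition seen as more IP1 and lower FRET ratio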
#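 The IP-One HTRF competitive assay in carbachol-stimulated CHO-M1 cells quantifies cellular IP1. Compounds spanned up to 46 uM final, and activity is expressed as AC50 from concentration-response fits of the ratio and donor data.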
# Hsp90 Hop PPI: changes Hsp90-Hop TPR2A binding signal, up or down; AlphaScreen TPR2A-His6 binding biotin-Hsp90 C-terminal peptide; Potency, µM (series often up to 57 µM), inactives show top-dose activity change, negative = inhibition; 0.44% of 71,000 active; AID 595; active means well fitted curve in either direction with a large enough effect; inconclusive means small, poorly fitted or top-dose-only effect, or another doubt; further: potency means the concentration at half of the fitted maximal effect; on the % scale 0 is the no-effect control and ±100 the full control effect
# p53ts 39C kill: cytotoxicity in p53ts cells at nonpermissive temperature. H1299-p53A138V viability at 39C, ATP luminescence, 24 h. Potency, µM (highest dose often 46.1 µM), for inactives: at the top dose activity change, negative = cell killing, hits mostly cytotoxic. 1.5% of 130,000 active. AID 902; further: potency means the concentration at half of the fitted maximal effect; on the % scale 0 is the no-effect control and ±100 the full control effect; nearly all actives have a fitted effect of over 55% in size
# FLuc inh: inhibitors of firefly luciferase | 2.2% of 72,000 active | Potency, µM (doses to about 57.1 µM), for the others: at the top dose activity change, negative = inhibition, most hits filed as inhibitors | P08659 | purified firefly luciferase, luminescence, 8 min; further: potency means the concentration at half of the fitted maximal effect; on the % scale 0 is the no-effect control and ±100 the full control effect; nearly all actives have a fitted effect of over 40% in size
# Target sequence (P08659 whole entry, looked up): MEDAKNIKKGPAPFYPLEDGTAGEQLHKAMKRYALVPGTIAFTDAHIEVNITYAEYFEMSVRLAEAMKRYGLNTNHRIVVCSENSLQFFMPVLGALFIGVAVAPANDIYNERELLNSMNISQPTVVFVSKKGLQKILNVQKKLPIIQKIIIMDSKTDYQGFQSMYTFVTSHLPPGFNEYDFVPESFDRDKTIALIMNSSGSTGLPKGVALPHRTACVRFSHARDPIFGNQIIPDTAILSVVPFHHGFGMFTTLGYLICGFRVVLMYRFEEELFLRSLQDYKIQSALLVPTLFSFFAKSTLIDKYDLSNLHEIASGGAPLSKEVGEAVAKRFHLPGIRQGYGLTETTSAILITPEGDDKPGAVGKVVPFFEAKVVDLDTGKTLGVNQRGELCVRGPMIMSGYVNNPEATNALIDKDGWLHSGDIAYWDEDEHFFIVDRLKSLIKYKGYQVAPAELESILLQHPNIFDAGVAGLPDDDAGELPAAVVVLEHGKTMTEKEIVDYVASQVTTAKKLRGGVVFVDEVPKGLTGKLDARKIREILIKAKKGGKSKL
#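 Titration-based qHTS; buffer 50 mM imidazole pH 7.2, 50 mM KCl, 7 mM MgCl2, 10 uM ATP, 0.01% Tween 20, 0.05% BSA; luciferase/luciferin detector mix added after compound; 8 min, ambient; luminescence.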
# p53ts 32C tox: kills p53ts cells at the permissive temperature; H1299-p53A138V at 32C, ATP luminescence viability, 24 h; Potency, µM (top dose mostly 46.1 µM), inactives show top-dose activity change, negative = cytotoxicity, hits mostly cytotoxic; 0.93% of 130,000 active; AID 924;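 further: potency means the concentration at half of the fitted maximal effect; 0% = DMSO and -100% = full killing by reference compound; nearly all actives have a fitted effect of over 55% in size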
#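 Cells: H1299 p53ts (A138V), 600/well, pre-incubated 16–30 h at 37C. Cpd up to 46 uM, 24 h, 32C. Readout: ATPlite luminescence, 20 min RT. Normalization: DMSO vs tamoxifen 100 uM. AC50 by Hill equation.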
# IkB signaling: IkB pathway inhibition in ABC-DLBCL cells. 0.04% of 110,000 active. ABC-DLBCL IkBa-CBG/CBR dual luciferase ratio, 4 h; response scale: scaled: untreated 0%, proteasome inhibitor 100%. Potency, µM (titrated, usually from 57.1 µM), inactives show at the top dose IkBa stabilization activation; active means well fitted curve in the direction sought with a large enough effect in the signal ratio, not every such curve was filed as active; inconclusive means small, poorly fitted or top-dose-only effect, or a change in a side signal; the % refers to the signal ratio;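 further: potency means the concentration at half of the fitted maximal effect; the direction sought is a rising ratio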
#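 In this assay, an IκBα–CBG68 fusion accumulates when IKK-driven degradation is blocked; native CBR normalizes for cell number. OCI-Ly3 cells were treated 4 h with compound and doxycycline, then green and red light read after Chroma-Glo addition.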
# * hit, by the source's call; ? = inconclusive; . = no result given; [ ] = remark or other dose. Unless noted, the call rests on the fitted dose curve; in most records, active means well fitted curve in the direction sought with a large enough effect; inconclusive means small, poorly fitted or top-dose-only effect, or another doubt; inactive means no such curve, though single readings can be large; an effect the other way counts as inactive or inconclusive.
SMILES,IMPase cell inh,Hsp90 Hop PPI,p53ts 39C kill,FLuc inh,p53ts 32C tox,IkB signaling
CCOc1ccc(NC(=O)c2ccco2)cc1,2,0%,10µM*,13µM*,10µM*,22%
CC(C)Oc1ccc(NC(=O)Oc2ccccc2)cc1,0,-1%[11 µM],13%,13µM*,?,-3%
CC1(C)C(=O)NC2=C1C(=O)C(=O)c1ccccc12,?,?,1µM*,5%,1.3µM*,?
N#Cc1c(C(F)(F)F)cc(-c2cccs2)nc1SCC(=O)Nc1cccc(Br)c1,-2,.,13µM*,.,-15%,?
CCC(=O)Nc1cc2nn(-c3ccc(OC)cc3)nc2cc1C,2,2%,?,1.3µM*,?,-3%
O=C(Nc1ccc(Nc2ccccc2)cc1)c1ccco1,1,-21%,?,13µM*,?,?
COc1ccc2cnn(CCOc3ccccc3)c(=O)c2c1OC,-8,-2%,-25%,16µM*,-21%,?
CC1(C)S[C@@H]2[C@H](C(=O)O)N=C(Cc3ccccc3)N2[C@H]1C(=O)O,.,-7%[11 µM],-3%[9.22 µM],0%[11.4 µM],5%[9.22 µM],2%[11.4 µM]
O=c1c(-c2cccs2)nc2cnc(N3CCNCC3)nc2n1CCc1ccccc1,.,?,16µM*,0%[11.4 µM],?,0%[11.4 µM]
CCOC(=O)C1CCCN(C(=O)c2cc(Nc3ccc(OC)cc3OC)nc3ccccc23)C1 (stereo not given),10,.,.,.,.,.
Cc1ccc(NS(=O)(=O)c2ccc(-c3cc(C)no3)cc2)c(C)c1,.,.,?,.,2%,?
Cc1cc(SCC(=O)Nc2ccc(C(F)(F)F)cc2)nc(=O)[nH]1,.,.,-12%,.,-6%,0%
Clc1ccc(-c2cn3cc(Cc4ccccc4)sc3n2)cc1,-4,.,6.3µM*,.,?,?
COc1ccc(CC(=O)NCC(c2cccs2)S(=O)(=O)c2ccc(Cl)cc2)cc1 (stereo not given),.,.,-5%,.,1%,?
CCc1ccc(-n2nc3cc(C)c(NC(=O)c4cc(Cl)ccc4OC)cc3n2)cc1,.,.,17%,.,-5%,-1%
Cc1ccc(C)c(Cn2c3ccccc3c3cnn(CC(=O)NC(C)CCc4ccccc4)c(=O)c32)c1 (stereo not given),.,.,5µM*,.,-27%,2%
COc1ccc(-c2nnc(SC(C)C(=O)Nc3ccc4c(c3)OCCO4)o2)cc1 (stereo not given),0,-3%,13µM*,20µM*,16µM*,1%
Cc1ccc(C(=O)NCCSC(C)(C)C)cc1,0,.,.,.,.,.
O=C(NCCN1C(=O)C2C3C=CC(C3)C2C1=O)Nc1cccnc1 (stereo not given),3,-6%[2.3 µM],-5%,-1%,-7%,-2%
CCC(C(=O)Nc1cc(OC)ccc1OC)n1c(C)c2cnn(-c3ccccc3)c(=O)c2c1C (stereo not given),.,.,-11%,.,3%,0%
N#Cc1cc(-c2ccccc2)oc1NC(=O)c1ccco1,12,-5%,-24%,25µM*,-26%,5%
CCCCNC(=O)CCC(=O)NNc1nc2ccccc2c2nc(C)nn12,.,.,-4%,.,2%,-1%
Cc1cccc(Nc2nnc(SCc3cn4ccsc4n3)s2)c1,7,-4%,-10%,32µM*,-3%,?
O=C(Cc1ccc(F)cc1)OCC(=O)c1cc2ccccc2o1,-10,19%,2%,-44%,2%,2%
Cn1nc(C(=O)NC2=NCCS2)ccc1=O,-1,.,.,.,.,.
SMILES,IMPase cell inh,Hsp90 Hop PPI,p53ts 39C kill,FLuc inh,p53ts 32C tox,IkB signaling
CCCCCCCCCCCCCCCC(=O)O[C@H](CC(=O)O)C[N+](C)(C)C,4,-1%,?,0%,13µM*,-1%
CN(C)CCC(=O)[C@@]1(O)CC[C@H]2[C@H]3CC=C4C[C@@H](O)CC[C@]4(C)[C@H]3CC[C@]21C,.,-1%[11 µM],-5%[9.22 µM],4%[11.4 µM],9%[9.22 µM],5µM*
CCc1ccc2occ(CC(=O)Nc3ccc(OC)c(Cl)c3)c2c1,.,.,?,.,12%,?
Cc1ccnc(Nc2nc(-c3c(C)nc4sccn34)cs2)c1,11,-15%,-26%,16µM*,?,?
Cc1ccc(CNC(=O)c2sc3nc(-c4ccccc4)cn3c2C)cc1,.,.,-22%,.,-3%,1%
COc1ccc(C(=O)Nc2ccccn2)cc1,?,.,17%,.,-2%,.
O=C(Nc1ccc(NC(=O)C2CCCCC2)cn1)c1ccco1,2,-4%,5µM*,5µM*,4µM*,0%
Oc1ccccc1-c1nc(/C=C/c2ccccc2Cl)no1,2,.,7.9µM*,.,7.9µM*,?
CC(C)(C)c1ccc(C(=O)Nc2nnc3n2CCS3)cc1,.,.,13µM*,.,?,?
COc1ccc(C(=O)COC(=O)C(CC(C)C)N2C(=O)c3ccccc3C2=O)cc1 (stereo not given),-3,.,?,.,16µM*,.
CCOc1ccccc1CNC(=O)C1CCN(C(=O)N2CC(CC)Oc3ccc(C)cc32)CC1 (stereo not given),.,.,7%,.,12%,?
Cc1cccc2nc(=S)n(C(=O)c3ccco3)n12,-2,-5%,-21%,2µM*,-17%,-3%
CCC(=O)N1CCc2cc(Br)cc(S(=O)(=O)CCC(=O)NCCc3cccc(C)c3)c21,.,.,25%,.,16%,3%
CC(C)(C)C(=O)Nc1nnc2n1CCS2,.,.,?,.,-1%,4%
O=c1[nH]n(-c2cccc3cccnc23)c(=O)c2ccccc12,0,-4%,-7%,0%,5%,-2%
COc1ccc(C(=O)NCC(c2cccnc2)N2CCN(c3ccccc3)CC2)cc1OC (stereo not given),-12,-3%,?,3%,10µM*,2%
CC(C)Oc1ccc(CNS(=O)(=O)c2ccc(-c3cc(C(F)(F)F)on3)s2)cc1,.,.,2%,.,1%,-3%
Cc1ccc2nc(-c3cccc(NC(=O)c4ccco4)c3)[nH]c2c1,1,-5%,?,10µM*,?,?
CN(C)CCn1c(CO)nc2c1c(=O)n(C)c(=O)n2C,.,-3%[11 µM],0%[9.22 µM],2%[11.4 µM],8%[9.22 µM],0%[11.4 µM]
CC1CCC(N2CC(=O)N(C3CCCCC3)C(c3ccc(Cl)cc3)C2=O)CC1 (stereo not given),.,.,-14%,.,-1%,1%
Cc1cc(NC(=O)CSc2ccc(-c3nc4cc(C)c(C)cc4[nH]3)cn2)no1,3,-5%,?,0.32µM*,?,4%
